The panel holds about 83,000 compounds, 20% with a hit somewhere; the sample as a whole holds those more often.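 Step 1: grow cells in 96-well plates. Step 2: add test compound at a single concentration. Step 3: incubate 48 h. Step 4: record percent growth.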 Activity calls are given as the source filed them. Rule for the calls: active = growth percent below 10; inactive = the rest.

Among the data in PubChem BioAssay (NCI) are growth values, retold here.

The assay deals with HL-60(TB) leukemia. Description: NCI-60 one-dose screen, 48 h (100 = growth as untreated, 0 = no growth, -100 = all killed). Particulars: 10 µM unless noted.
For the compound `Cc1ccc(S(=O)(=O)NCCNc2cc(-c3cn(C(C)(C)C)nc3-c3cccc(O)c3)ccn2)cc1`, the growth is 65.8% (inactive).

As to `C=C(C)[C@@H]1CC[C@]2(C(=O)N3CCN(C)CC3)CC[C@]3(C)[C@H](CC[C@@H]4[C@@]5(C)CC[C@H](OC(=O)c6ccccc6C(=O)O)C(C)(C)[C@@H]5CC[C@]43C)[C@@H]12`, the growth was 106% (inactive).

Turning to `COc1cc(-c2n[nH]nc2-c2ccccn2)cc(OC)c1OC`, the growth was 83.3% (inactive).

Turning to `Cc1cccc2nc3ccccc3c(Nc3ccc(NS(C)(=O)=O)cc3)c12`, the growth was 1.14% (active).

Consider `COC(=O)C1(CC(C)=O)NC(=S)NC(=O)C1C#N` (stereo not given), for which the growth is 102% (inactive).

For `CC(=O)N[C@H](C(=O)N[C@@H](CCCNC(=N)N)C(=O)N[C@@H](CCCCN)C(=O)N[C@@H](CCCNC(=N)N)C(=O)N[C@]1(C)CCCCCC/C=C\CCC[C@@](C)(C(=O)N[C@@H](CCCNC(=N)N)C(=O)N[C@@H](CCC(=O)O)C(=O)N[C@@H](CC(C)C)C(=O)N[C@H](C(=O)N[C@@H](CCC(=O)O)C(N)=O)C(C)C)NC(=O)[C@H](CCC(N)=O)NC(=O)[C@H](CC(C)C)NC(=O)[C@H](CC(C)C)NC(=O)[C@H](CCCNC(=N)N)NC(=O)[C@H](CCCNC(=N)N)NC(=O)[C@H](CC(C)C)NC1=O)C(C)C`, the growth is 15.9% (inactive).

As for `CCN(CC)CCCC(C)NCCCNc1cccc2cccnc12` (stereo not given), the growth is -5.92% (active).

On to `CCCCC1=C(P(=O)(O)O)N[C@H](C(=O)O)CS1`, for which the growth was 103% (inactive).

As for `O=C(Nc1cccc(-n2cc(-c3ccncc3)c(-c3cc(O)cc(Cl)c3)n2)c1)Nc1ccc(Cl)c(Cl)c1`, the growth is -23.4% (active).

Turning to `Cc1ccc(Sc2ccccc2N)cc1`, the growth was 115% (inactive).

As for `C=CCn1c(SCC(=O)Nc2ccc(C(=O)/C=C/c3ccc(OC)cc3)cc2)nnc1-c1ccccc1`, the growth is 88.5% (inactive).

With `CCCC1Cc2cc(-n3nc(C)c4c3CC(C)(C)CC4=O)cc(NC3CCC(O)CC3)c2C(=O)N1` (stereo not given), the growth was -8.17% (active).

Regarding `Cc1ccc(C(O)C2CC2)cc1` (stereo not given), the growth is 99.3% (inactive).

`O=C1c2cccc3cccc(c23)C(=O)N1N1C(=O)c2cccc3c(N4CCNCC4)ccc(c23)C1=O`: the growth was 64.7% (inactive).

As for `NC(=O)c1ccc(N=C(N)N=C(N)N)cc1`, the growth is 98.7% (inactive).

For the compound `Cc1cnc(Nc2ccc(OCCN3CCCC3)cc2)nc1Nc1cccc(S(=O)(=O)NC(C)(C)C)c1`, the growth is -39.7% (active).

Turning to `O=C1NC(=O)C(c2coc3cc(Br)ccc23)=C1c1c[nH]c2ccccc12`, the growth was 13.1% (inactive).

As for `CCOC(=O)c1c(C)oc2ncnc(Nc3ccc(NC(=O)Nc4ccc(CC)cc4)cc3)c12`, the growth is 103% (inactive).

On to `COc1ccc(C2CC(n3nnnc3-c3ccccc3)=NN2)cc1` (stereo not given), for which the growth was 4.11% (active).

Take `COc1ccc(C2=Nn3c(nnc3-c3cc(Cl)cc(Cl)c3Cl)SC2)cc1`: the growth is -32% (active).

For the compound `CCCOC(=O)Nc1nc2ccc(SCC(C)C)cc2s1`, the growth was 15.9% (inactive).

On to `Cc1cc(NCc2cc(Nc3ccnc4cc(Cl)ccc34)ccc2F)nc(N2CCOCC2)n1`, for which the growth is -52.7% (active).

Take `Fc1ccc(-c2cnc3nonc3n2)c(F)c1`: the growth was 7.84% (active).

On to `Clc1cc(Cl)cc(Nc2ccc3cc(OCCCN4CCOCC4)ccc3n2)c1`, for which the growth was 26.7% (inactive).

For the compound `S=C1SCN(CCc2ccccc2)CN1CCc1ccccc1`, the growth is 89.7% (inactive).

In the case of `FC(F)(F)c1cc(NC2=NCCN=C(Nc3cc(C(F)(F)F)cc(C(F)(F)F)c3)SS2)cc(C(F)(F)F)c1`, the growth was 52.9% (inactive).

Turning to `O=C(O)c1ccc(-n2cc(/C=N/Nc3ccccc3F)c(-c3ccc(O)cc3)n2)cc1`, the growth was 45% (inactive).

On to `C=C(C[n+]1ccccc1)[C@@H]1CC[C@]2(C(=O)OC)CC[C@]3(C)[C@H](CC[C@@H]4[C@@]5(C)CC[C@H](O)C(C)(C)[C@@H]5CC[C@]43C)[C@@H]12`, for which the growth was 93.5% (inactive).

Turning to `CN(C)Cc1cc(C(C)(C)C)cc(Br)c1O`, the growth is 123% (inactive).

Turning to `CC1(C)N=C(N)N=C(N)N1c1cccc(OCCOc2cccc([N+](=O)[O-])c2)c1`, the growth was 17.6% (inactive).

For the compound `COc1ccc(-c2nn(-c3cccc(NC(=O)c4ccc(N5CCOCC5)c(C(F)(F)F)c4)c3)cc2-c2ccncc2)cc1Cl`, the growth is 38.1% (inactive).

With `COc1cc(C2CC(c3cccc(Nc4ccncc4)c3)=NN2c2ccccc2)cc(OC)c1OC` (stereo not given), the growth was -43.8% (active).

`C=C(C)[C@@H]1CC[C@]2(C(=O)N3CCN(C)CC3)CC[C@]3(C)[C@H](CC[C@@H]4[C@@]5(C)C/C(=C/c6cccnc6)C(=O)C(C)(C)[C@@H]5CC[C@]43C)[C@@H]12`: the growth was -4.95% (active).

Turning to `O=c1cc(-c2ccc3c(c2)OCCO3)oc2cc(Cl)ccc12`, the growth was 110% (inactive).

With `Cc1nc2ccc(CN(C)c3ccc(C(=O)N[C@@H](CCC(=O)O)C(=O)O)s3)cc2c(=O)[nH]1`, the growth is 27.9% (inactive).

`Cc1ccccc1-n1c(C)nc2cc(NC(=O)c3ccc(Cl)cc3)ccc2c1=O`: the growth is 64.5% (inactive).

With `COc1cc2oc3cc(=O)cc4oc(-c5ccccc5)cc(c2c2c1CCC(c1ccccc1)O2)c43` (stereo not given), the growth was 138% (inactive).

Regarding `OC1CCCc2ccccc21` (stereo not given), the growth was 98.4% (inactive).

On to `Cc1cc([N+](=O)[O-])c(C)cc1C(=O)O`, for which the growth is 107% (inactive).

As for `COc1cc(/C=C2\CCC/C(=C\c3cc(CN4CCCC4)c(O)c(OC)c3)C2=O)cc(CN2CCCC2)c1O`, the growth is 5.18% (active).
